In PubChem BioAssay (Tox21) one finds Potency and activity change, negative = inhibition data, which are given here for 36 compounds.

SMILES strings stand for the structures. Inconclusive results are not listed. A call without a number means that no potency is given here. Active and inactive are the calls of the source. Calls follow the shape of the dose curve; as a rule, active = well fitted curve in the direction sought with a large enough effect in the repeat runs; inconclusive = weak or mixed curves; inactive = no such curve, though single readings can be large; an effect the other way counts as inactive or inconclusive.
Also: nearly all actives have a fitted effect of over 50% in size.
Potency is read from the fitted curve at half-maximal effect.

Chain of Cytochrome P450 2C9 (Homo sapiens) (P11712 whole entry, looked up): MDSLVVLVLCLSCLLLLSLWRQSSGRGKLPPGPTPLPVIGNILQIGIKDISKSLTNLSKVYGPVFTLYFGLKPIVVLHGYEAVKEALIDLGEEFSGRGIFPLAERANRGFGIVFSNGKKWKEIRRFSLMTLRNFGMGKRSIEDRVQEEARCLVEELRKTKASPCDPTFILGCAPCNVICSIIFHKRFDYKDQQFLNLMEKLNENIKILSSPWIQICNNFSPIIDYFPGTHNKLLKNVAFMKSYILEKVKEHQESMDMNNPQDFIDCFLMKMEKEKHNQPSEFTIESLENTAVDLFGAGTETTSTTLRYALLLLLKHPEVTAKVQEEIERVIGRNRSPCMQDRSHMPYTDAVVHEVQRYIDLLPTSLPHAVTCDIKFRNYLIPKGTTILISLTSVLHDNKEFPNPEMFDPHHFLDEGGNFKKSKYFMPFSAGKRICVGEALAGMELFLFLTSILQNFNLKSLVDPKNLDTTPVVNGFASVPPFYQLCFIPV
Chain of Cytochrome P450 1A2 (Homo sapiens) (P05177 whole entry, looked up): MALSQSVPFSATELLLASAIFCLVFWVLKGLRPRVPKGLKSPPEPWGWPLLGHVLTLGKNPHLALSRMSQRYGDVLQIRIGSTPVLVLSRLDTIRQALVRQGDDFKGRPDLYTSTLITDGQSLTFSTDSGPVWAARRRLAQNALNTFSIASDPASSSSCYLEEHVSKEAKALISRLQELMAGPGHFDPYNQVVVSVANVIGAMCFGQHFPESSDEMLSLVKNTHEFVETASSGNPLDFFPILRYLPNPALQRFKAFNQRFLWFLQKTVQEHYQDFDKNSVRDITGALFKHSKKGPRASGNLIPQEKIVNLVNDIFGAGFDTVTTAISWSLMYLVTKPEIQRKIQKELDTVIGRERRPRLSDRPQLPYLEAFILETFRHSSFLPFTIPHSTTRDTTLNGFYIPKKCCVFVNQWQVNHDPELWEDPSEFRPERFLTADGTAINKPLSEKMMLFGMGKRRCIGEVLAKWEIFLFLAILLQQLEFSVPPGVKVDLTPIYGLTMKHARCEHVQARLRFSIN
Chain of Voltage-gated inwardly rectifying potassium channel KCNH2 (Homo sapiens) (Q12809 whole entry, looked up): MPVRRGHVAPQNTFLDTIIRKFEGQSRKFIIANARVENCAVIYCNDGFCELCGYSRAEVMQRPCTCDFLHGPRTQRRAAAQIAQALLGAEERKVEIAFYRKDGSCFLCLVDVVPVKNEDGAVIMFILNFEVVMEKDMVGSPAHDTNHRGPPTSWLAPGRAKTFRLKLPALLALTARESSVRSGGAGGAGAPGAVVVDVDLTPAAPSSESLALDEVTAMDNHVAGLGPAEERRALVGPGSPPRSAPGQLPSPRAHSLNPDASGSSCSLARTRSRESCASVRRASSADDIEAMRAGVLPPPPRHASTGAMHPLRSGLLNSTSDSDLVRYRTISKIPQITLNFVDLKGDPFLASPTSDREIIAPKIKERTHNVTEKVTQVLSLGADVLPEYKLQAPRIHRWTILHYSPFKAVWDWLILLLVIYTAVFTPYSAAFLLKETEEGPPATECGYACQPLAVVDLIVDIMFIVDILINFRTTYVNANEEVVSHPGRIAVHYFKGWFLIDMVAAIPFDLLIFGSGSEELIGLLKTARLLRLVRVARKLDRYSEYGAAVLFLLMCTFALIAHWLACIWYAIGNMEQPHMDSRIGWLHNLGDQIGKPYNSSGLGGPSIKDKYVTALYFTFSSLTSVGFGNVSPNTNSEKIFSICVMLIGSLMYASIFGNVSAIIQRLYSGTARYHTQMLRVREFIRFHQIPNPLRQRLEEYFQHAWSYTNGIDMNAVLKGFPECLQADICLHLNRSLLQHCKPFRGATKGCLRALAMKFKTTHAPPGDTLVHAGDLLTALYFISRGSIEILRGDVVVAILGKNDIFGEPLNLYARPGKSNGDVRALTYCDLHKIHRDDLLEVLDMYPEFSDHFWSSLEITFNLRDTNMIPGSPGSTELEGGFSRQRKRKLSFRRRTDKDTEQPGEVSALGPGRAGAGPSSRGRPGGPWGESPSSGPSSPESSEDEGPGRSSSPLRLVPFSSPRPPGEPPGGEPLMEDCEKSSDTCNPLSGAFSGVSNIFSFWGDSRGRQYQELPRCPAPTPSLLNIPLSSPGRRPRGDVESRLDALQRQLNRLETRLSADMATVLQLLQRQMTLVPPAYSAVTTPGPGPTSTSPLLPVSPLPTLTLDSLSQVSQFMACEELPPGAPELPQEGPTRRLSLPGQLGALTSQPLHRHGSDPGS

The target in the first assay is Cytochrome P450 2C9 (Homo sapiens) (UniProt P11712). Put plainly: Cytochrome P450 Family 2 Subfamily C Member 9 (CYP2C9) small molecule antagonists: luciferase reporter qHTS assay (AID 1671198). As to conditions: P450-Glo CYP2C9 enzyme assay, luciferin luminescence; series mostly up to 115 µM. A digest of the protocol:
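CYP2C9 activity was measured with a P450-Glo proluciferin substrate. Enzyme–substrate mix was held with compound for 10 min at room temperature, then NADPH regeneration solution was added for 1 h at 37C. Luciferin product was read as luminescence.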
A general note: In a reporter assay the amount or activity of a reporter protein is the signal.
Consider `Nc1nc(N)c(-c2ccccc2)s1`, for which the Potency entry was “inactive”.
Still for that read-out and setting: next, `Cc1ccc(C)o1`: “inactive”; `C=CC[N+]1([C@H]2C[C@H]3[C@@H]4CC[C@H]5C[C@H](OC(C)=O)[C@@H](N6CCCCC6)C[C@]5(C)[C@H]4CC[C@]3(C)[C@H]2OC(=O)CC)CCCCC1`: “inactive”; `Cc1cc(CC(=O)O)c(C)n1-c1ccc(Cl)cc1`: 15.5 µM (active).

A further assay has as its target Cytochrome P450 1A2 (Homo sapiens) (UniProt P05177). In words: Cytochrome P450 Family 1 Subfamily A Member 2 (CYP1A2) small molecule antagonists: luciferase reporter qHTS assay (AID 1671199). As to conditions: P450-Glo CYP1A2 enzyme, luciferin luminescence, 1 h; series mostly up to 115 µM. A digest of the protocol:
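Read-out is luminescence from luciferin detection reagent (20 min) proportional to CYP1A2 activity; compounds in DMSO preincubated 10 min with enzyme and proluciferin substrate, then NADPH regeneration solution, 1 h, room temperature.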
With `CCCCCCCC/C=C\CCCCCCCC(N)=O`, the Potency is 35.6 µM (active).
As for `C#CCOC(=O)[C@@H](C)Oc1ccc(Oc2ncc(Cl)cc2F)cc1`, the Potency is 5 µM (active).
`CCOC(=O)[C@H](CCc1ccccc1)N[C@H]1CCc2ccccc2N(CC(=O)O)C1=O`: the Potency is 12.9 µM (active).
On to `CCCCCC/C=C/C=O`, for which the Potency result was “inactive”.
Turning to `Nc1cnn([C@@H]2O[C@H](CO)[C@@H](O)[C@H]2O)c(=O)n1`, the Potency result is “inactive”.
On the same count and under the same terms, under `NC1CCN(c2nc3c(cc2F)c(=O)c(C(=O)O)cn3-c2ccc(F)cc2F)C1` (stereo not drawn) stands “inactive”; under `CC(C)(C)C(=O)OCOP(=O)(COCCn1cnc2c(N)ncnc21)OCOC(=O)C(C)(C)C`, “inactive”.
The same measure, in the same setting: under `COC(=O)CSc1cc(N=c2sc(=O)n3n2CCCC3)c(F)cc1Cl` stands 3.17 µM (active); under `Cc1c(Cn2ccnc2)c2ccccc2n1CCC(=O)O`, 12.3 µM (active).
On the same count and under the same terms, under `Cc1nc2ccccc2n1Cc1ccc(Cl)cc1` stands 7.23 µM (active); under `CN1CCC(=C2c3ccccc3CCc3sccc32)CC1`, “inactive”.
On to `O=C(CCN1CCN2CCCC2C1)N1c2ccccc2Sc2ccc(Cl)cc21` (stereo not drawn), for which the activity change, negative = inhibition is -23.8% [at 23.6 µM] (inactive).
For the compound `CCN(CC)CCNC(C(=O)OCCC(C)C)c1ccccc1` (stereo not drawn), the Potency entry is “inactive”.
For `COc1ccc([C@@H]2Sc3ccccc3N(CCN(C)C)C(=O)[C@@H]2OC(C)=O)cc1`, the Potency entry was “inactive”.
Same read-out and setting: under `CCCCOC(=O)c1ccccc1C(=O)OCC(CC)CCCC` (stereo not drawn) stands 12.6 µM (active); under `CC(=O)O[C@H]1C[C@@H]2CC[C@@H]3[C@H](CC[C@@]4(C)[C@H]3C[C@H]([N+]3(C)CCCCC3)[C@@H]4OC(C)=O)[C@@]2(C)C[C@@H]1N1CCCCC1`, “inactive”.
With `c1ccc(CNCc2ccccc2)cc1`, the Potency is 25.2 µM (active).
The same measure, in the same setting: under `CCCC[C@H]1CN(CC2CCOCC2)C(=O)OC12CCN(C1(C)CCN(C(=O)c3c(C)ncnc3C)CC1)CC2` stands 35.2 µM (active); under `N[C@H]1C(O)O[C@H](CO)[C@H](O)[C@@H]1O` (stereo partly drawn), “inactive”; under `Cn1c(NCCN(CCO)CCCc2ccc([N+](=O)[O-])cc2)cc(=O)n(C)c1=O`, “inactive”.
On the same count and under the same terms, next, `CCOC(=O)C1=C(C)NC(C)=C(C(=O)OC)C1c1cccc([N+](=O)[O-])c1` (stereo not drawn): “inactive”; `CC(=O)c1c(C)c([N+](=O)[O-])c(C(C)(C)C)c([N+](=O)[O-])c1C`: 11.2 µM (active); `CCOc1ccc2[nH]cc(C(=O)NCc3ccccc3)c(=O)c2n1`: 31.7 µM (active).
`COc1ccc2[nH]c(S(=O)Cc3ncc(C)c(OC)c3C)nc2n1` (stereo not drawn): the Potency was 24.5 µM (active).
The same measure, in the same setting: next, `O=C(c1ccc(O)cc1)c1ccc(O)cc1`: 39.9 µM (active).
As for `O=C(Nc1ccccc1)OCC(CN1CCCCC1)OC(=O)Nc1ccccc1` (stereo not drawn), the Potency entry was “inactive”.
The same measure, in the same setting: under `O=S1(=O)c2cccc3cccc(c23)N1CCCN1CCN(c2ccc(F)cc2)CC1` stands 15.5 µM (active).
Take `CCCCCCCCCCCCCCCCCBr`: the activity change, negative = inhibition was -12.4% [at 23.6 µM] (inactive).
For the compound `O=C(O)C(c1ccc(Cl)cc1)c1ccc(Cl)cc1`, the Potency result is “inactive”.
As for `O=C(Cl)c1ccc([N+](=O)[O-])cc1`, the Potency is 55.4 µM (active).
For `CC(C)c1ccc2c(C(C)C)cc(C(C)C)c(S(=O)(=O)O)c2c1`, the Potency result was “inactive”.
Consider `Cn1c(=O)c2c(ncn2CC(O)CO)n(C)c1=O` (stereo not drawn), for which the Potency result was “inactive”.
Still for that read-out and setting: under `Nc1nc(N)c(-c2ccccc2)s1` stands 30.9 µM (active); under `Cc1ccc(C)o1`, “inactive”.
The same measure, in the same setting: next, `C=CC[N+]1([C@H]2C[C@H]3[C@@H]4CC[C@H]5C[C@H](OC(C)=O)[C@@H](N6CCCCC6)C[C@]5(C)[C@H]4CC[C@]3(C)[C@H]2OC(=O)CC)CCCCC1`: “inactive”; `Cc1cc(CC(=O)O)c(C)n1-c1ccc(Cl)cc1`: “inactive”.

The next assay has as its target Voltage-gated inwardly rectifying potassium channel KCNH2 (Homo sapiens) (UniProt Q12809). Put plainly: Human Ether-a-go-go-Related Gene (hERG) channel small molecule antagonists: fluorescence cell-based qHTS assay (AID 1671200).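 As to activity change, negative = inhibition: hERG-expressing U2OS cells given a thallium stimulus after FluxOR II dye loading.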 As to conditions: hERG-U2OS cells, FluxOR thallium flux fluorescence; series mostly up to 76.8 µM. A digest of the protocol: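 hERG-U2OS cells plated overnight at 37 C, loaded with FluxOR II dye 1 h at RT in dark; after 10 min, thallium stimulus added. Fluorescence (480/540 nm) read kinetically for 2 min at 1 s intervals.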
On to `CCCCCCCC/C=C\CCCCCCCC(N)=O`, for which the Potency result is “inactive”.
On to `CCCCCC/C=C/C=O`, for which the Potency entry was “inactive”.
The same measure, in the same setting: next, `Nc1cnn([C@@H]2O[C@H](CO)[C@@H](O)[C@H]2O)c(=O)n1`: “inactive”.
Still for that read-out and setting: under `NC1CCN(c2nc3c(cc2F)c(=O)c(C(=O)O)cn3-c2ccc(F)cc2F)C1` (stereo not drawn) stands “inactive”.
Consider `CC(C)(C)C(=O)OCOP(=O)(COCCn1cnc2c(N)ncnc21)OCOC(=O)C(C)(C)C`, for which the Potency entry is “inactive”.
The same measure, in the same setting: next, `Cc1c(Cn2ccnc2)c2ccccc2n1CCC(=O)O`: “inactive”; `Cc1nc2ccccc2n1Cc1ccc(Cl)cc1`: “inactive”.
Still for that read-out and setting: next, `CN1CCC(=C2c3ccccc3CCc3sccc32)CC1`: 16.9 µM (active).
Still for that read-out and setting: next, `CCN(CC)CCNC(C(=O)OCCC(C)C)c1ccccc1` (stereo not drawn): 9.52 µM (active).
For `CCCCOC(=O)c1ccccc1C(=O)OCC(CC)CCCC` (stereo not drawn), the Potency result is “inactive”.
Still for that read-out and setting: next, `CC(=O)O[C@H]1C[C@@H]2CC[C@@H]3[C@H](CC[C@@]4(C)[C@H]3C[C@H]([N+]3(C)CCCCC3)[C@@H]4OC(C)=O)[C@@]2(C)C[C@@H]1N1CCCCC1`: “inactive”.
Still for that read-out and setting: next, `c1ccc(CNCc2ccccc2)cc1`: “inactive”; `CCCC[C@H]1CN(CC2CCOCC2)C(=O)OC12CCN(C1(C)CCN(C(=O)c3c(C)ncnc3C)CC1)CC2`: 12.2 µM (active).
On the same count and under the same terms, next, `CCOC(=O)C1=C(C)NC(C)=C(C(=O)OC)C1c1cccc([N+](=O)[O-])c1` (stereo not drawn): “inactive”; `CC(=O)c1c(C)c([N+](=O)[O-])c(C(C)(C)C)c([N+](=O)[O-])c1C`: “inactive”.
As for `CCOc1ccc2[nH]cc(C(=O)NCc3ccccc3)c(=O)c2n1`, the Potency entry was “inactive”.
As for `COc1ccc2[nH]c(S(=O)Cc3ncc(C)c(OC)c3C)nc2n1` (stereo not drawn), the Potency result was “inactive”.
On the same count and under the same terms, under `O=C(c1ccc(O)cc1)c1ccc(O)cc1` stands “inactive”; under `O=C(Nc1ccccc1)OCC(CN1CCCCC1)OC(=O)Nc1ccccc1` (stereo not drawn), 6.01 µM (active).
Consider `CCCCCCCCCCCCCCCCCBr`, for which the activity change, negative = inhibition is 7.46% [at 15.8 µM] (inactive).
With `O=C(O)C(c1ccc(Cl)cc1)c1ccc(Cl)cc1`, the Potency entry is “inactive”.
For the compound `O=C(Cl)c1ccc([N+](=O)[O-])cc1`, the Potency result was “inactive”.
Still for that read-out and setting: under `CC(C)c1ccc2c(C(C)C)cc(C(C)C)c(S(=O)(=O)O)c2c1` stands “inactive”; under `Cn1c(=O)c2c(ncn2CC(O)CO)n(C)c1=O` (stereo not drawn), “inactive”.
As for `Nc1nc(N)c(-c2ccccc2)s1`, the Potency entry was “inactive”.
Still for that read-out and setting: under `Cc1ccc(C)o1` stands “inactive”.
Take `C=CC[N+]1([C@H]2C[C@H]3[C@@H]4CC[C@H]5C[C@H](OC(C)=O)[C@@H](N6CCCCC6)C[C@]5(C)[C@H]4CC[C@]3(C)[C@H]2OC(=O)CC)CCCCC1`: the Potency result was “inactive”.
Same read-out and setting: next, `Cc1cc(CC(=O)O)c(C)n1-c1ccc(Cl)cc1`: “inactive”.
